# Screening results as filed in PubChem BioAssay.
# Shown is part of a subset that was picked to be rich in hits.
# Shiga inhibitor = Shiga toxin inhibition | inhibition, % at 38.7 µM | 290,000 tested, 9.2% active | Vero cells, Shiga toxin protein synthesis inhibition reporter | AID 2315; in the data active = inhibition mostly above about 28%, no sharp cut-off; inactive = mostly below about 43%; note: 0% is about no effect
# SARS PLpro yeast-1 = inhibitors of SARS-CoV papain-like protease in yeast. S. cerevisiae expressing SARS-CoV PLpro, growth rescue. Potency, µM (highest dose often 32.9 µM), inactives show top-dose activity, positive = growth rescue, usual class: activators. 330,000 tested, 0.19% active; calls by dose curve; note: potency is the fitted concentration of half-maximal effect; 0% is about no effect; nearly all actives have a fitted effect of over 55% in size
# Cycloheximide cs = affects cycloheximide protein synthesis inhibition readout, counter-screen | max response, % | 300,000 tested, 12% active | cell reporter, cycloheximide protein synthesis inhibition counterscreen | AID 2314; in the data active = max response mostly above about 13%, no sharp cut-off; inactive = mostly below about 14%; note: read at 38.3 µM for the half of the compounds with a filed dose; 0% is about no effect
# NS1 function inh = blocks influenza NS1 protein function. Potency, µM (top dose mostly 46.1 µM), for the others: top-dose activity, positive = more growth. 270,000 tested, 0.4% active; calls by dose curve; note: potency is the fitted concentration of half-maximal effect; actives are rising curves; nearly all actives have a fitted effect of over 50% in size
#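 In this qHTS, NS1 from influenza A is expressed in budding yeast, where it slows growth. Cells are switched from glucose to 2% galactose medium (pH 6.0, -URA), treated with compound, and growth recovery is read at OD600.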
# LmPK inh = LmPK (Leishmania mexicana) enzyme inhibition. 290,000 tested, 0.37% active. purified LmPK, Kinase-Glo ATP luminescence, 1 h. Potency, µM (top dose mostly 57.5 µM), for the others: at the top dose activity change, negative = inhibition, actives largely listed as inhibitors. Q27686; note: potency is the fitted concentration of half-maximal effect; % is set by controls: 0 for no effect and ±100 for the full control effect
# Target sequence (Q27686 whole entry, looked up): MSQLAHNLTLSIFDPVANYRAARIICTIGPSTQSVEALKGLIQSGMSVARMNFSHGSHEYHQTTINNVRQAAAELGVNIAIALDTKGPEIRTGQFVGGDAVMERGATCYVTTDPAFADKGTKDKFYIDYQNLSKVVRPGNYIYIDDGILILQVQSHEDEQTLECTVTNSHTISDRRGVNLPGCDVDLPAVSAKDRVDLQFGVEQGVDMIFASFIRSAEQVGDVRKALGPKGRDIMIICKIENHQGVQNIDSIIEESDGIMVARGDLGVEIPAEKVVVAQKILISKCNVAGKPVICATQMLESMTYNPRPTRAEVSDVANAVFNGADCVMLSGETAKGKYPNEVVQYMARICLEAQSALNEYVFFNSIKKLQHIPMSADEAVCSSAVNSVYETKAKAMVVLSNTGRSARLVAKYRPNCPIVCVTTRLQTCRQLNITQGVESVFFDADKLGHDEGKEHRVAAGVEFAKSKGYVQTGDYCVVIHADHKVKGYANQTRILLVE
#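 Pyruvate kinase activity monitored as ATP production (luciferase luminescence). Conditions: 0.1 nM enzyme, 0.5 mM PEP, 0.1 mM ADP, 1 h, RT; normalized against uninhibited and no-enzyme wells.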
# Tb PYK inh = blocks Trypanosoma brucei pyruvate kinase; TbPYK enzyme, Kinase-Glo Plus ATP luminescence, 45 min; Q57TT1; Potency, µM (doses to about 76.8 µM), for inactives: at the highest dose activity, negative = inhibition, hits mostly inhibitors; 410,000 tested, 0.12% active; note: potency is the fitted concentration of half-maximal effect; % is set by controls: 0 for no effect and ±100 for the full control effect; nearly all actives have a fitted effect of over 50% in size
#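 TbPYK + substrate in 50 mM TEA pH 7.2, 100 mM KCl, 10 mM MgCl2, 0.05% BSA, 0.01% Tween-20; cpd pinned; ADP 130 uM final; 45 min RT; Kinase-Glo Plus 10 min; luminescence endpoint.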
# SARS PLpro yeast-2 = Rescues yeast growth by inhibiting SARS-CoV PLpro; shares compounds with SARS PLpro yeast-1; yeast expressing SARS-CoV PLpro, growth phenotype rescue; calls only; 1,000 tested, 19% active; AID 652038; call rule not given here
# Active calls of the source: *; i = inactive; ? = inconclusive; . = no result shown; + = active, no number. Unless noted, calls come from the whole dose curve; as a rule, active = well fitted curve in the direction sought with a large enough effect; inconclusive = small, poorly fitted or top-dose-only effect, or another doubt; inactive = no such curve, though single readings can be large; an effect the other way counts as inactive or inconclusive.
SMILES,Shiga inhibitor,SARS PLpro yeast-1,Cycloheximide cs,NS1 function inh,LmPK inh,Tb PYK inh,SARS PLpro yeast-2
O=C(Cn1nnc(-c2ccccc2F)n1)Nc1ccc2c(c1)OCO2,-13,?,1,-2%,0%,14%,i
C/C(=N\NC(=O)CCCNc1ccc(C)cc1)c1ccccn1,-4,?,-3,-20%,-1%,-22%,+
COc1ccccc1[C@@H]1C(c2cccc(C)c2)=NN(c2ccc(Br)cc2)[C@H]1C(=O)N1CCOC1=O,i,4µM*,-2,.,.,4%,i
CCOC(=O)N1CCN(CCC(=O)Nc2ccccc2OC)CC1,-1,?,1,5%,-1%,5%,i
Cc1c(CC(=O)N2CCCCC2)c(=O)oc2cc(O)ccc12,.,.,.,.,.,12%,.
Cn1c(SCC(=O)c2cc(Cl)c(Cl)s2)nnc1-c1ccco1,4,-1%,2,6%,8%,?,.
O=S(=O)(Nc1cccc(-c2ccc(N3CCCCCC3)nn2)c1)c1ccccc1,.,.,.,.,.,-1%,.
Cc1cc(C(=O)N/N=C/c2cc(Cl)cc([N+](=O)[O-])c2O)c2ccccc2n1,-11,2.2µM*,4,-52%,-7%,-4%,i
Cc1ccc(N2CC(C(=O)OCC(=O)Nc3ccccc3C)CC2=O)cc1 (stereo unspecified),.,?,.,.,.,-9%,?
COc1cccc(N=CC2=C(O)CC(C)(C)CC2=O)c1,24,.,13*,30%,-8%,-4%,i
CN(CC1CCCO1)S(=O)(=O)c1ccc(C(=O)Nc2ccc(S(N)(=O)=O)cc2)cc1 (stereo unspecified),-18,0.4µM*,0,5%,-11%,4%,i
C/C=C1\COC(C(=O)NCCN2CCOCC2)(C(F)(F)F)C=C1C=C(C)C (stereo unspecified),11,.,12,.,.,.,.
O=[N+]([O-])c1ccc(N2CCN(c3ccccc3)CC2)cc1,-8,-7%,2,-1%,-2%,4%,.
Nc1ccc(C#Cc2ccc3sc4ccccc4c(=O)c3c2)cc1,.,.,.,.,.,2%,.
COc1ccc(CNC(=O)c2ccc(Cn3c(=O)c4cccn4c4cccnc43)cc2)c(OC)c1,.,.,.,.,.,0%,.
Cc1ccc(N=C2NC(=O)/C(=C\c3cccs3)S2)cc1C,72*,?,28*,-5%,-2%,-5%,i
O=C(Nc1ccc(Cl)cc1)N1CCSCC1,21,-1%,7,-2%,4%,4%,.
CCN(CC)S(=O)(=O)c1cccc(C(=O)N/N=C(\C)c2ccc(O)cc2O)c1,17,3.5µM*,7,.,4%,1%,i
COC(C(=O)Nc1ccc(F)cc1)c1ccccc1 (stereo unspecified),-1,16µM*,-3,5%,-3%,5%,i
NC(=O)c1ccc(NC(=O)COC(=O)/C=C/c2cn(-c3ccccc3)nc2-c2cccnc2)cc1,-10,?,-3,14%,-2%,-13%,i
O=C(c1cc2ccccc2oc1=O)N(Cc1ccccc1)CC1CCCO1 (stereo unspecified),16,13%,6,5%,1%,-7%,.
O=C(COC(=O)CC1CCCC1)Nc1cccc(F)c1,.,?,.,.,.,-2%,i
CCCCn1c(N)c(N(CC)C(=O)c2cc(S(=O)(=O)N3CCCCCC3)ccc2OC)c(=O)[nH]c1=O,.,?,.,.,.,5%,i
NC(=O)c1ccc(Oc2ccc(Cl)c3ccccc23)c([N+](=O)[O-])c1,-5,4.5µM*,-2,5%,0%,-8%,?
CCOc1ccc(NC(=O)c2sc3ccccc3c2Cl)cc1,.,.,.,.,.,0%,.
SMILES,Shiga inhibitor,SARS PLpro yeast-1,Cycloheximide cs,NS1 function inh,LmPK inh,Tb PYK inh,SARS PLpro yeast-2
O=C(/C=C/c1ccc(F)cc1)NCCc1ccc2c(c1)OCCO2,4,4µM*,1,-18%,3%,-4%,i
CCCCCCO,.,11µM*,.,.,.,-6%,i
CCCCNC(=O)CCCCCNS(=O)(=O)c1ccc(OC)cc1,-1,?,-2,1%,2%,-3%,i
COC(=O)C1=C(c2ccc(-c3ccccc3)c(F)c2)C[C@@H]2CC[C@H]1N2C(=O)NC1CC1,.,?,.,.,.,-11%,i
COc1ccc(CCNC(=O)CCNC(=O)c2ccc(Br)cc2)cc1OC,-14,?,-1,6%,2%,4%,i
COCCN(C(=O)CSc1nnc(-c2ccco2)n1C)c1c(N)n(CC(C)C)c(=O)[nH]c1=O,.,1%,.,.,.,3%,.
CC(=O)Nc1ccc(NC(=O)Cc2sc(C)nc2-c2ccc(C)cc2)cc1,-9,?,-4,7%,-1%,0%,i
O=C(CNC(=O)c1sc2ccccc2c1Cl)NCc1ccccc1,35,?,7,3%,2%,3%,.
O=C(CNCCCO)Nc1cc(C(F)(F)F)cc(NC(=O)CNCCCO)c1Cl,-9,?,2,15%,-1%,0%,i
Oc1c(C(Nc2ccccn2)c2cccnc2)cc(Cl)c2cccnc12 (stereo unspecified),17,2.5µM*,-2,-55%,4%,36%,i
COc1cccc(-c2c(NC(=O)c3ccco3)oc3ccccc3c2=O)c1,21,?,2,-16%,-7%,-5%,i
COc1ccc(/C=C/C(=O)NCc2cn(C)nc2C)cc1COc1ccc(Br)cc1,-4,?,1,23%,6%,12%,i
CCSc1nnc(N(CCC(=O)O)CCC(=O)O)s1,28,?,-4,12%,0%,-24%,i
C#CC[N+]1(CC#Cc2ccc(C)cc2)CCCCC1,-4,20µM*,-1,5%,-2%,3%,i
CCSc1ccccc1C(=O)N1CCN(c2ccccc2F)CC1,-10,?,-2,-8%,0%,6%,i
O=C(CSc1nc(-c2ccco2)cc(C(F)(F)F)n1)Nc1ccc2c(c1)OCO2,3,?,1,1%,3%,5%,+
Cc1cc(Cl)ccc1OCC(=O)N/N=C1\CC2C=CCC12 (stereo unspecified),-2,?,-3,19%,-2%,0%,i
O=C(CCC(=O)N1CCOc2ccccc21)Nc1ccccc1Cl,2,-3%,-1,-9%,0%,-1%,.
COC(=O)c1cc2c(n1S(=O)(=O)c1ccc(C)cc1)C(=O)C(=O)c1[nH]cc(C(=O)OCc3ccccc3)c1-2,.,.,.,.,.,-3%,.
Cc1nn(-c2ccccc2)c(C)c1/C=N/NC(=O)CSc1nnc(SCc2ccccc2Cl)s1,42,?,35*,-2%,-6%,-4%,+
Cc1cccc(C)c1NC(=O)NN(C(=O)c1ccccc1)C(C)(C)C,-5,2.5µM*,7,-8%,-1%,5%,i
COc1ccccc1/C=C1\SC(=S)N(CCC(=O)NC2=NCCS2)C1=O,-9,4µM*,-5,8%,-1%,-2%,i
